Drawing on PubChem BioAssay, this text covers composite z-score and z-score for 14 compounds.

Active and inactive are the calls of the source. Unless noted, no rule for the calls is given here.

Assay [1] has as its system Wnt5a (protein binding on small-molecule microarray). Kind of assay: small molecules binding Wnt5a protein – biophysical, small-molecule microarray, 635/667 nm fluorescence, primary screen (AID 1142).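 Also: fluorescence read at 667 nm with signal to noise per printed feature.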 The note with it: 635 nm fluorescence, higher = more signal.
The nature of assay [2]: ATP-based viability of Huh7 replicon cells – cell-based, CellTiter-Glo luminescence, basal, 48 h, cytotoxicity control for HCV replication inhibitor project, primary screen (AID 1143).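 Also: Huh7 hepatoma cells carrying a hepatitis C replication reporter with no stimulus; test concentration not given here.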 Particulars: higher = more signal, called active from +8 up or from −8 down.
A short description of assay [3]: Pseudomonas biofilm growth suppression – PAO1 strain, BacTiter-Glo luminescence, LB-PBS, primary screen (AID 1144). The note with it: P. aeruginosa PAO1 biofilm, 12 h, higher = more signal.
Assay [4] can be described thus: basal CRE-LacZ reporter activity in PC12 – cell-based, unstimulated, primary screen (AID 1145). The note with it: no forskolin, luminescence, 4.5 h, higher = more signal, called active from +8 up or from −8 down.
Assay [5] in a line: forskolin-driven CRE-LacZ activity in PC12 – cell-based, CRE-LacZ reporter, forskolin-stimulated, primary screen (AID 1146).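 Also: PC12 cells with 6xCRE LacZ reporter stimulated by forskolin 10 µM; beta-galactosidase reporter signal reflecting CREB driven transcription.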 Particulars: luminescence, 4.5 h, higher = more signal, called active from +8 up or from −8 down.
For assay [6], the target named is Streptavidin (Streptomyces avidinii) (UniProt P22629). Put plainly: compounds binding control protein streptavidin – biophysical, small-molecule microarray, 635/667 nm fluorescence, artefact control for SMM compound annotation, primary screen (AID 1147).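 Also: signal reflects streptavidin binding to arrayed compounds as a control protein.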 The note with it: higher = more signal.
Chain of Streptavidin (Streptomyces avidinii) (P22629 whole entry, looked up): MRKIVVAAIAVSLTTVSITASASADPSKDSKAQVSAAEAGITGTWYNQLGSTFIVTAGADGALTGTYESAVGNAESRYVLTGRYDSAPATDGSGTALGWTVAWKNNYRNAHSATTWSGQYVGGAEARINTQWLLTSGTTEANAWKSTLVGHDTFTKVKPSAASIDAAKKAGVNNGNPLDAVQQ
The nature of assay [7]: probe aInhba binding on compound microarray – biochemical, small-molecule microarray, 635/667 nm fluorescence, primary screen (AID 1148).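 Also: score merges 667nm spot fluorescence with signal-to-noise for antibody binding to printed compounds.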 Particulars: higher = more signal.
The target in assay [8] is Torsin-1A (Homo sapiens) (UniProt O14656). Kind of assay: TOR1A wild-type binding on microarray – cell lysate, small-molecule microarray, lysate, 635/667 nm, primary screen (AID 1149). Particulars: COS7 hTOR1A-WT lysate, 635 nm fluorescence, higher = more signal.
Chain of Torsin-1A (Homo sapiens) (O14656 whole entry, looked up): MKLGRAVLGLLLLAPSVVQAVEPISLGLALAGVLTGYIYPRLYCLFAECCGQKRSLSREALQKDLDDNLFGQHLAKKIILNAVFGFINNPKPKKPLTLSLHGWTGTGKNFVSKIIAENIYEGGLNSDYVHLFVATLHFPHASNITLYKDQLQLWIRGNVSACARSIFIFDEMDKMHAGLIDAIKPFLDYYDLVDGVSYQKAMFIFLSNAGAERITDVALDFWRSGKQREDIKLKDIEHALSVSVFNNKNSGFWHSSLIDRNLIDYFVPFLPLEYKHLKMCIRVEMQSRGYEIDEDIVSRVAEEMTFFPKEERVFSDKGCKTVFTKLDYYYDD
Assay [9] shares this target. Kind of assay: torsin A mutant lysate binding on microarrays – cell lysate, small-molecule microarray, COS7 lysate, 635/667 nm fluorescence, primary screen (AID 1150).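 Also: score pools 667 nm emission and signal to noise measuring lysate protein binding.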 The note with it: COS7 hTOR1A mutant lysate, 635 nm fluorescence, higher = more signal.
Assay [10] deals with Sonic hedgehog protein (Shh). Put plainly: Sonic hedgehog microarray binding compounds – biochemical, small-molecule microarray, 635/667 nm fluorescence, primary screen (AID 1151).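 Also: Shh protein binding to compounds spotted on small-molecule microarray slides; score combines spot fluorescence intensity with signal-to-noise across triplicate slides.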 Particulars: 635 nm fluorescence, higher = more signal.

On to `CC(C)c1ccc(NN2C(C(O)c3c(F)cccc3Cl)C=CC3C(=O)N(c4ccccc4)C(=O)C32)cc1` (stereo not given), for which the composite z-score in assay [1] is 0.658; in [6] it was 1.47; in assay [7], 0.765; with Torsin-1A (Homo sapiens) [8], 0.213; with Torsin-1A (Homo sapiens) [9], -0.164; in assay [10] it was -0.182. Besides, the z-score was -0.78 (inactive) in [2], -0.53 (inactive) in [3], -0.519 (inactive) in assay [4] and 0.746 (inactive) in assay [5].
As to `CC(C)(C)OC(=O)CC[C@@]1(C(=O)NCCN2CCOCC2)N=C(c2ccc(OCCCO)cc2)O[C@@H]1c1ccccc1`, the composite z-score was 0.739 in assay [1]; 1.12 in assay [6]; 0.248 in [7]; 0.388 with Torsin-1A (Homo sapiens) [8]; -0.522 with Torsin-1A (Homo sapiens) [9]; 0.306 in assay [10]. The z-score in assay [2] was 0.256 (inactive); in assay [3], 0.174 (inactive); in assay [4], -1.33 (inactive); in assay [5], -0.998 (inactive).
As to `COc1ccc(C#Cc2ccc3c(c2)[C@]2(C(=O)N3)[C@H](C(=O)NC[C@H](O)c3ccccc3)[C@H]3C(=O)O[C@H](c4ccccc4)[C@H](c4ccccc4)N3[C@@H]2c2ccc(OCCO)cc2)cc1`, the composite z-score in assay [1] was 0.628; in [6], 0.59; in assay [7], -0.0173; in the assay with Torsin-1A (Homo sapiens) [8], 0.369; with Torsin-1A (Homo sapiens) [9] it was 0.869; in [10], 1.96. In addition, the z-score was -2.89 (inactive) in [2], -0.563 (inactive) in assay [3], 0.478 (inactive) in assay [4] and -0.447 (inactive) in assay [5].
Regarding `COC(=O)C[C@@H]1C[C@H](C)[C@]2(O1)C(=O)N(Cc1ccccc1)c1ccc(NC(C)=O)cc12`, the composite z-score is 0.739 in assay [1]; -0.101 in [6]; -0.128 in assay [7]; 0.0771 in the assay with Torsin-1A (Homo sapiens) [8]; 0.362 in the assay with Torsin-1A (Homo sapiens) [9]; 0.034 in assay [10]. In addition, the z-score in [2] was -0.578 (inactive); in assay [3], 0.347 (inactive); in assay [4] it was 3.56 (inactive); in assay [5], -0.47 (inactive).
On to `O=C1c2ccccc2[C@@]2(Cc3ccccc3N(Cc3ccccc3)C2=O)[C@H](c2ccc(CO)cc2)N1C1CCCCC1`, for which the composite z-score in assay [1] is 0.149; in assay [6] it was -0.258; in [7] it was -0.0933; with Torsin-1A (Homo sapiens) [8], 0.177; with Torsin-1A (Homo sapiens) [9] it was -0.269; in [10], 1.08. Also, the z-score in assay [2] is 0.608 (inactive); in assay [3], 0.0703 (inactive); in assay [4] it was 0.0924 (inactive); in [5], 0.0935 (inactive).
In the case of `CCCCC=C[C@@H](NC(=O)c1cccs1)c1ccccc1`, the composite z-score in assay [1] was 0.0001; in assay [6], 0.801; in [7], 0.261; in the assay with Torsin-1A (Homo sapiens) [8], 0.0798; with Torsin-1A (Homo sapiens) [9], 0.454; in [10], -0.216. Moreover, the z-score in [2] was -2.49 (inactive); in assay [3] it was 0.15 (inactive); in assay [4], -0.951 (inactive); in assay [5] it was -0.548 (inactive).
With `CC(C)NC(=O)[C@@]1(Cc2ccccc2I)c2ccccc2C(=O)N(Cc2ccccc2)[C@H]1c1ccc(CO)cc1`, the composite z-score in [1] is 0.107; in assay [6], 0.0632; in assay [7] it was 0.817; with Torsin-1A (Homo sapiens) [8] it was 0.484; with Torsin-1A (Homo sapiens) [9] it was -0.181; in [10] it was 1.39. The z-score in assay [2] is -2.05 (inactive); in assay [3] it was -0.549 (inactive); in assay [4] it was -0.231 (inactive); in assay [5], 0.0359 (inactive).
Turning to `COc1ccc(C(O)C2C=CC3C(=O)N(c4ccccc4)C(=O)C3N2Nc2ccc([N+](=O)[O-])cc2)cc1OCc1ccccc1` (stereo not given), the composite z-score is 1.43 in [1]; 0.935 in assay [6]; 1.16 in [7]; -0.153 with Torsin-1A (Homo sapiens) [8]; 0.159 in the assay with Torsin-1A (Homo sapiens) [9]; -0.381 in [10]. In addition, the z-score is -0.317 (inactive) in [2], 0.208 (inactive) in assay [3], -0.387 (inactive) in assay [4] and -0.588 (inactive) in assay [5].
For `[N-]=[N+]=NCc1ccccc1[C@H]1OC(c2ccc(OCCCO)cc2)=N[C@@]1(CCS(=O)(=O)c1ccccc1)C(=O)N1CCOCC1`, the composite z-score in assay [1] was 1.03; in assay [6], 1.62; in assay [7], 0.556; in the assay with Torsin-1A (Homo sapiens) [8], 1.7; with Torsin-1A (Homo sapiens) [9] it was 1.85; in [10], -0.164. In addition, the z-score in assay [2] is -0.865 (inactive); in assay [3], 0.164 (inactive); in assay [4] it was 0.526 (inactive); in assay [5], 0.363 (inactive).
Turning to `Cc1ccccc1C(O)C1C=CC2C(=O)N(C)C(=O)C2N1Nc1ccccc1` (stereo not given), the composite z-score in [1] was 0.125; in assay [6], 1.69; in assay [7] it was 0.112; with Torsin-1A (Homo sapiens) [8], 0.0494; in the assay with Torsin-1A (Homo sapiens) [9], 0.303; in assay [10], -0.0269. Further, the z-score in assay [2] was 0.881 (inactive); in assay [3], 0.149 (inactive); in [4], -0.522 (inactive); in assay [5], -0.0967 (inactive).
Regarding `Cc1cc(C)c(C(O)C2C=CC3C(=O)N(c4ccccc4)C(=O)C3N2Nc2ccc(C#N)cc2)c(C)c1` (stereo not given), the composite z-score in [1] is 0.461; in [6] it was 2; in assay [7], 0.427; with Torsin-1A (Homo sapiens) [8], 0.221; with Torsin-1A (Homo sapiens) [9], 1.51; in assay [10], -0.438. Moreover, the z-score was 0.287 (inactive) in assay [2], -1.36 (inactive) in assay [3], 0.246 (inactive) in assay [4] and 1.19 (inactive) in assay [5].
For the compound `C=CCNC(=O)[C@@H]1[C@H]2C(=O)O[C@H](c3ccccc3)[C@H](c3ccccc3)N2[C@H](c2ccc(O)cc2)[C@@]12C(=O)N(C(=O)OCCOC)c1ccccc12`, the composite z-score in [1] was 0.0795; in [6], 1.56; in assay [7], -0.0375; with Torsin-1A (Homo sapiens) [8] it was 0.677; in the assay with Torsin-1A (Homo sapiens) [9], 0.76; in assay [10], 0.951. Besides, the z-score in assay [2] is -4.99 (inactive); in [3] it was -0.848 (inactive); in [4], 1.04 (inactive); in assay [5], -0.0406 (inactive).
Turning to `Cc1ccc(S[C@]2(C(=O)NC3CC3)CC(=O)N(Cc3ccccc3)[C@@H]2c2ccc(CO)cc2)cc1`, the composite z-score in assay [1] is -0.144; in assay [6], -0.807; in assay [7] it was -0.0762; with Torsin-1A (Homo sapiens) [8], -0.559; with Torsin-1A (Homo sapiens) [9], -0.906; in assay [10], -0.863. For the same compound, the z-score in [2] is 0.103 (inactive); in assay [3] it was 0.396 (inactive); in assay [4], -0.295 (inactive); in [5], 0.473 (inactive).
As to `O=C(CS)NCCCCCCNC(=O)[C@H]1C[C@H]2C(=O)NCC(=O)N2[C@H]1c1ccc(O)cc1`, the composite z-score is -0.319 in assay [1]; -0.406 in assay [6]; -0.188 in assay [7]; -0.21 in the assay with Torsin-1A (Homo sapiens) [8]; -0.14 in the assay with Torsin-1A (Homo sapiens) [9]; 0.518 in assay [10]. Moreover, the z-score in assay [2] was 0.0181 (inactive); in assay [3], -0.333 (inactive); in assay [4], 0.692 (inactive); in [5], 0.551 (inactive).
